Reference: the supplement of paper PMC6555819

tested on: RARg homodimer (NR concentration 270 nM); test: PBM binding z-score (relative to random genomic background probes); higher = stronger binding; sequences stand for … in GC…GCGATTGACAGCGTAGAATGAAGG
Summary of the method: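 Scanned fluorescence from custom Agilent 4×180K protein-binding microarrays was regression-normalized. Binding z-scores use random background probes as reference. Ligand-free nuclear receptor dimers were incubated on the arrays for 1 h and detected with antibodies against each partner (one per run).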

Row | Sequence | PBM binding z-score
1 | CCTTACGGGTCACGAGGTTATAGCTCGACGAGCG | 5.15
2 | ACTTACGGGTCAACGAGGTGATAGCACGCGTATA | 4.83
3 | CGAACTAGGTCATTGACAGGTCAGTGAATAGTAA | 5.57
4 | GGAACGAGGGCATTGGAGTTGATAGCATGGCGAT | 1.42
5 | TCTATTAATTGAAGGGCAACCGACGAGTCCGTTT | 0.454
6 | TTTATTAGTTGATTAGGGCAACCGAAACAGCGGA | 0.769
7 | CGAACGAGGTCAAGGACAGTGAATCTCCGCACGC | 6.59
8 | GCTCGGAGGACAAGGTTAGAGCTTTGTCCGTAGA | 1.01
9 | CCTACTGGGCCAGTCAGAGGTCATTGATCATATG | 2.79
10 | CTCAAAAGGTCGGTTGAGGTGAGTATACGGATAA | 2.85
11 | AGTCAAAGTTCAGGATGAGGTAACGTAAAGCACG | 4.82
12 | ATCTCTAGCTAAAGATAGTTCAGTGAATGCAAAT | 0.353
13 | CAAACTAGGTCAAAGGTCACAGTCGAGCCAACCA | 7.36
14 | ATATGTAGGTTACATCCGGGTTATTCAGGCTATG | 1.4
15 | ATATGTAGGTTAGCTGGGGTCATTTAGACTAGGC | 2.65
16 | CCAGACATGTGAGAAGGTAACTCAGCCTCGATTA | 0.231
17 | TCTCGGACGACACGAAAGGTCAGAGCTCGACATC | 4.55
18 | CGTCCAAGGTCAAAGCTCAGTGAAGAGATGACGG | 6.4
19 | ATCTCTAGGTAAAAGTTAAGTGAATCCCGAGGAT | 0.586
20 | TCTAGATGGTCAAAGGTCACACACTCGAAATGCG | 5.87

Row | Sequence | PBM binding z-score
21 | GGAACGAGGGCATTCGAGTTGTTAGCATGGCGAT | 1.17
22 | CCTTACGGGTCAAAGTTATAGCACGGGTGGTACG | 3.89
23 | GCATATAGCTAATACAAGGTGAAAGTCCGATTGT | 0.451
24 | CCTCGGAGGACAGGAGGTCAGAGCTGTCCGCTTT | 3.29
25 | AATACATGGTCATCGTAGGCCAGAGTACGCACAG | 1.26
26 | CCTACTGGGCCAGCAGGTCATTGATATCAACGTT | 1.62
27 | GCTAGCAGGTCATTTGGGTCACTCAATGACGGGC | 4.38
28 | CCGAGTAGGTTAGGGGGCATTCAGGCAACGGTGA | 1.79
29 | CAAACTAGGTCAAGGTGAAAGTCGGTTTGTGCCA | 4.95
30 | ATCTGTAGGTTAGCTGGGGTCATTCAGACTAGGC | 3.04
31 | ATATGTAGATTAGCTGGGGTCATTCAGACTAGGC | 2.17
32 | ACAGACAGGTGATGAAGGAAACTCAGGCTATCAT | 0.36
33 | CAAACTAGGTCACCGGAAGGTCTAAGTCCGCATG | 5.56
34 | CTAACTAGGTCAGAACAGGACAGTGAAGGATGAT | 3.26
35 | TCTAGCAGGCCAGAGTGTCACTCAAGAGGTACGG | 0.167
36 | ATCTCTAGGTAAGACGCAGTTCAGTGAAGAACGC | 0.097
37 | TCATACAGGTAAAGGTGAAAGTCGAACGATATGA | 1.69
38 | ACTATTAGTTGATTTAGGGCAACCGATACGACGC | 0.883
39 | TCATATAGGTAAAAGGTGAAACTCGGTGTGGTAA | 1.17
40 | AATACAGGGTCACTAGTCCAGAGTAGGTACGAAT | 4.83
